In the supplement of paper PMC11624193, “Coupling cellular drug-target engagement to downstream pharmacology with CeTEAM” (Nature Communications, 2024):
Where a name gives a salt, the structure may show the parent alone. A number with no mark means an inactive call.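 The calls were made as follows: active = log2 fold change beyond 2 SD from the library mean after excluding viability outliers; inactive = within 2 SD.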

Target: PARP1 L713F-nLuc biosensor (HCT116) (UniProt P09874)
Experiment: PARP1 L713F-nLuc/akaLuc ratio relative to DMSO control (biosensor stabilization) (fold change); higher = more PARP1 biosensor stabilization (target engagement / stabilizer), active = hit call of the paper
Details: stock concentration (mM; final µM = stock mM x 1): 10; 24 h

Sequence of PARP1 L713F-nLuc biosensor (HCT116) (P09874 whole entry L713F, looked up): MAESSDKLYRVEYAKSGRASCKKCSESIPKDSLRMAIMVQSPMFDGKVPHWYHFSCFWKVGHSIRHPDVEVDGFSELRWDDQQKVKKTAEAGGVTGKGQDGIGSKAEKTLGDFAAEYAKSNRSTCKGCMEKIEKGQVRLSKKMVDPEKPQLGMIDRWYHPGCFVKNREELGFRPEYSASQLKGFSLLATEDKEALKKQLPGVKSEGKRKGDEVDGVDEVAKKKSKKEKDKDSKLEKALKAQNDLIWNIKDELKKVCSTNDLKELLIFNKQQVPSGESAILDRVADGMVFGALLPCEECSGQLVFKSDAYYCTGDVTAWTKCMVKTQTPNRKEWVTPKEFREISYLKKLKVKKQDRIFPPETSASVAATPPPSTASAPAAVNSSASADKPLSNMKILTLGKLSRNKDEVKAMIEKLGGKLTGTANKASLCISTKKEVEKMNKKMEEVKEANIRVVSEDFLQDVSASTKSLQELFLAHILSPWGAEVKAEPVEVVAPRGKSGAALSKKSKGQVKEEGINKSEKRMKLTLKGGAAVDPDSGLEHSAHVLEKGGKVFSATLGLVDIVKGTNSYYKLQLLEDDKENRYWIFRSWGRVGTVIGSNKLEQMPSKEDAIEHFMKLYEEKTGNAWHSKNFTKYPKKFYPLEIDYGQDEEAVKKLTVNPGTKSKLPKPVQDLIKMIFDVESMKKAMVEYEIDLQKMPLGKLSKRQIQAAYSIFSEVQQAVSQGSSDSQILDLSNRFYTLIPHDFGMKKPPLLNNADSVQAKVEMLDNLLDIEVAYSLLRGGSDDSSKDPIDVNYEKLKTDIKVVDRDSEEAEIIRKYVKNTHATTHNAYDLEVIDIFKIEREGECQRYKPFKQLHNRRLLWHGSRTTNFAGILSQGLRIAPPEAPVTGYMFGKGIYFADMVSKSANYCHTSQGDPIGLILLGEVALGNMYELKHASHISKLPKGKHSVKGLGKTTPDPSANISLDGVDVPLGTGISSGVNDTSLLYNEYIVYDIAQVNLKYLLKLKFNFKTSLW

Row | SMILES | PARP1 L713F-nLuc/akaLuc ratio
1 | CC(=O)Nc1cc(Oc2ccc3c(nc(Nc4ccc(F)cc4F)n3C)c2C)ccn1 | 0.89
2 | NC(=O)NO [Hydroxyurea] | 0.953
3 | N=C(NC(=N)N1CCCC1)Nc1ccc(OC(F)(F)F)cc1 | 1.01
4 | COC(=O)c1ccc2c(c1)NC(=O)/C2=C(\Nc1ccc(N(C)C(=O)CN2CCN(C)CC2)cc1)c1ccccc1 [Nintedanib (BIBF 1120)] | 0.6
5 | Cc1ccc(C(=O)Nc2ccc(S(=O)(=O)O)c3cc(S(=O)(=O)O)cc(S(=O)(=O)O)c23)cc1NC(=O)c1cccc(NC(=O)Nc2cccc(C(=O)Nc3cc(C(=O)Nc4ccc(S(=O)(=O)O)c5cc(S(=O)(=O)O)cc(S(=O)(=O)O)c45)ccc3C)c2)c1 [Suramin (sodium salt)] | 0.738
6 | CNc1nc(-c2ccc3c(N)n[nH]c3c2)cc(N2C[C@@H](C(=O)NC3CCCCC3)CC[C@H]2C)n1 | 0.434
7 | Cc1cc(Nc2cc(CN3CCOCC3)c3nc(C)c(Cc4ccc(Cl)cc4F)n3n2)n[nH]1 | 1.18
8 | CCN(c1cc(-c2ccc(CN3CCOCC3)cc2)cc(C(=O)NCc2c(C)cc(C)[nH]c2=O)c1C)C1CCOCC1 [Tazemetostat (hydrobromide)] | 0.726
9 | O=c1[nH]c(Oc2cnn(Cc3ccccc3)c2)nc2cnccc12 | 0.946
10 | N#Cc1c(Oc2ccc(F)c(NC(=O)Cc3cccc(C(F)(F)F)c3)c2)ccc2nc(NC(=O)C3CC3)sc12 | 0.538
11 | CC(C)(O)CNc1nc(Nc2ccnc(C(F)(F)F)c2)nc(-c2cccc(C(F)(F)F)n2)n1 [Enasidenib (AG-221)] | 1.96
12 | COc1cc(C)c(/C=C/C(C)=C/C=C/C(C)=C/C(=O)O)c(C)c1C [Acitretin] | 0.747
13 | N[C@H]1C[C@@H]1c1ccc(-c2cccc(O)c2)cc1 | 0.692
14 | Cc1cc(Nc2nc(N[C@@H](C)c3ccc(F)cc3)c(C#N)cc2F)n[nH]1 | 13.6 (active)
15 | O=C(O)CCCCC(CCSCc1ccccc1)SCc1ccccc1 (stereo not drawn) | 1.06
16 | O=c1[nH]cc(F)c(=O)[nH]1 [Fluorouracil (5-Fluoracil, 5-FU)] | 0.702
17 | CC#CC(=O)N1CC[C@@H](n2c(=O)n(-c3ccc(Oc4ccccc4)cc3)c3c(N)ncnc32)C1 [ONO-4059 (GS-4059) hydrochloride] | 1.06
18 | N#Cc1cccnc1N1CCN(C(=O)c2cccc(Cc3n[nH]c(=O)c4ccccc34)c2)CC1 | 2.72 (active)
19 | Cc1c(-c2cnccn2)ssc1=S [Oltipraz] | 0.846

Row | SMILES | PARP1 L713F-nLuc/akaLuc ratio
20 | S=C(NCc1ccc2c(c1)OCO2)N1CCN(c2ncnc3c2oc2ccccc23)CC1 [Amuvatinib (MP-470)] | 0.659
21 | COc1ccc(S(=O)(=O)Nc2cc(-c3csc(C#N)c3)ccc2C)cc1 | 1.24
22 | CNC[C@@H](O)COc1ccc(Cl)c(-c2nc(-c3c(C)noc3C)c(C)c(N3CC4(CCN(C(=O)OC)CC4)C3)n2)c1 | 0.955
23 | CN(C)C(=N)NC(=N)N [Metformin] | 1.5
24 | OC1CCC(Nc2ncc3nc(Nc4c(F)cc(F)cc4F)n([C@H]4CCOC4)c3n2)CC1 (stereo partly drawn) [Tanzisertib(CC-930)] | 1.11
25 | OC(COc1ccc(C(F)(F)F)cc1)CN(Cc1ccccc1)Cc1ccccc1 (stereo not drawn) | 1.03
26 | O=C(Nc1ccc(Cl)cc1)c1cc2ccccc2cc1OP(=O)(O)O | 1.35
27 | NC(=O)c1cccc2cn(-c3ccc([C@@H]4CCCNC4)cc3)nc12 [Niraparib (tosylate)] | 7.76 (active)
28 | C[C@H]1CNCCCN1S(=O)(=O)c1cccc2cncc(F)c12 [Ripasudil (K-115) hydrochloride dihydrate] | 1.12
29 | COc1cc(Nc2ncc3c(n2)-c2ccc(Cl)cc2C(c2c(F)cccc2OC)=NC3)ccc1C(=O)O [Alisertib] | 0.939
30 | COc1ccc(CN2CCC(c3ccc4nc(C(=O)N5CCN(Cc6ccc(C(F)(F)F)cc6)CC5)[nH]c4c3)CC2)cn1 | 0.348
31 | Nc1nc(=S)c2[nH]cnc2[nH]1 [6-Thioguanine] | 1.43
32 | c1cc(-c2cnn3cc(-c4ccc(OCCN5CCCCC5)cc4)cnc23)ccn1 [Dorsomorphin (dihydrochloride)] | 1.8
33 | CN1CCc2c(c3ccccc3n2Cc2ccc(C(=O)NO)cc2)C1 [Tubastatin A (Hydrochloride)] | 2.07
34 | CCN(CCN(C)C)C(=O)CNCc1cc(C(N)=O)ccn1 [KDOAM-25 (citrate)] | 1.15
35 | NC(=O)C1CCCc2c1[nH]c1ccc(Cl)cc21 (stereo not drawn) [Selisistat] | 0.963
36 | Cc1cnc(NC(=O)Nc2cc(Br)c(C)cc2OC[C@@H]2CNCCO2)cn1 | 0.787
37 | CCN(CC)CCNC(=O)c1c(C)[nH]c(/C=C2\C(=O)Nc3ccc(-c4csc(-c5ccccc5)n4)cc32)c1C [Amcasertib (BBI503)] | 0.885
38 | COc1cc2ncnc(Oc3cccc(NC(=O)Nc4cc(C(C)(C)C(F)(F)F)on4)c3)c2cc1OC | 1.02
